Laboratory results reported in PubChem BioAssay AID493034 (The Scripps Research Institute Molecular Screening Center, 2011).
The whole screen tested about 2,400 compounds, of which about 2,200 (92%) were called active.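 How the source made its calls: active means mean inhibition over triplicate runs exceeds the cutoff derived for the earlier primary screen (cut at about 25% in these data); inactive means the rest.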 So high a share suggests a set chosen from earlier hits. The list shows a part of the results.

These molecules were tested against Platelet-activating factor acetylhydrolase IB subunit alpha2 (Homo sapiens) (UniProt P68402) (assay: inhibition of human PAFAH1B2 catalytic subunit – biochemical, fluorescence polarization, FP-rhodamine probe, triplicate, confirmation (AID 493034;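 further: 0% = enzyme with DMSO and 100% = wells lacking PAFAH1B2 protein; inhibitors lower polarization by leaving the probe unbound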)). Details: recombinant PAFAH1B2, FP-rhodamine probe fluorescence polarization; at 3.39 µM; stronger effect = higher value.
Chain of Platelet-activating factor acetylhydrolase IB subunit alpha2 (Homo sapiens) (P68402 whole entry, looked up): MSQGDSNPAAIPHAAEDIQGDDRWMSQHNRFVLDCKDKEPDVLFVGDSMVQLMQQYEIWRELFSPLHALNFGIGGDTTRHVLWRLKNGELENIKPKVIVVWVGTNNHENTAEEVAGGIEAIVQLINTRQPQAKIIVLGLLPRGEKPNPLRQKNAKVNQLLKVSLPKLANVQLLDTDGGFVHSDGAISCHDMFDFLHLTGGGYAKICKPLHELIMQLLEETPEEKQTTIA

inhibition, active:
COc1cc(/C=C(\CCC(=O)O)c2nc3ccccc3s2)ccc1OCC(=O)Nc1c(Cl)cccc1Cl 57.7%
Oc1cc2c(cc1O)CN(C(=S)NCCc1ccc(Cl)cc1)CCC2 55.2%
CCOCCCNC(=O)Cc1c(C(=O)O)[nH]c2ccc(Cl)cc12 26.3%
O=C(O)c1[nH]c2ccc(Br)cc2c1CCN1C(=O)c2cccc([N+](=O)[O-])c2C1=O 41.5%
CC(=O)NC(Cc1c[nH]c2ccccc12)C(=O)OCC(=O)N1CCN(S(=O)(=O)c2ccc(Cl)cc2)CC1 (stereo not drawn) 84.9%
CC(NC(=O)CN1C(=O)NC(Cc2ccccc2)(Cc2ccccc2)C1=O)C12CC3CC(CC(C3)C1)C2 (stereo not drawn) 71.1%
O=C(C[C@@H]1C/C=C\C[C@@H](Cc2ccc(F)cc2)C(=O)OC[C@H]2CCCN2C1=O)N[C@H](CO)Cc1ccccc1 32.1%
Oc1ccc(C23CC4CC(CC(C4)C2)C3)cc1O 33.2%
Clc1ccc(SCCCCn2ccnc2)cc1 62.5%
O=C(COC(=O)C12CC3CC(CC(Br)(C3)C1)C2)Nc1ccc2[nH]c(=O)[nH]c2c1 31.2%
Nc1nc(-c2cccc(F)c2)cs1 36.3%
S=c1[nH]cnc2sc(-c3ccccc3)cc12 37.9%
O=[N+]([O-])c1ccc(O)c(/C=N/Nc2nc3ccccc3[nH]2)c1 28.4%
Cc1ccc(S(=O)(=O)N2[C@@H](c3ccc(Br)cc3)C(C(=O)O)=CC[C@H]2c2ccc(Cl)c(Cl)c2)cc1 85.2%
COc1cc(C(c2c(C(=O)O)[nH]c3ccccc23)c2c(C(=O)O)[nH]c3ccccc23)ccc1OCc1ccccc1 37.9%
O=C(O)CN1C(=O)/C(=C\c2cccc(OCc3ccc(Cl)cc3)c2)SC1=S 68.2%
O=C(O)CCn1cc(/C=C\C(=O)c2ccc(Cl)cc2)c(-c2cccc(Br)c2)n1 41.1%
O=C1NC[C@H](c2ccccc2)OC(=O)[C@H](Cc2ccc(F)cc2)C/C=C\C[C@H]1CC(=O)N(CCO)Cc1ccccc1 49.6%
O=C(CCN1C(=O)/C(=C/c2ccccc2)SC1=S)N[C@@H](CO)Cc1ccccc1 66.8%
C=C(C)C(COc1c2occc2cc2ccc(=O)oc12)OC(C)(C)C(O)COc1c2occc2cc2ccc(=O)oc12 (stereo not drawn) 67.4%
Cc1occc1C(=O)O/N=C(\N)c1ccc(Cl)cc1 27.4%
CC(NCc1ccc(OCc2ccc(Cl)cc2)cc1)C(O)c1ccccc1 (stereo not drawn) 68.7%
CC1CCN(S(=O)(=O)c2ccc(NC(=O)CSc3nnnn3C)cc2)CC1 33.1%
O=[N+]([O-])c1cc(-c2cnc3ccccc3n2)ccc1Oc1ccc(Br)cc1 51.6%
O=C(c1cc([N+](=O)[O-])ccc1N1CCN(S(=O)(=O)c2ccc(Cl)c(Cl)c2)CC1)N1CCOCC1 27.3%
Nc1ccc(CSc2ccccc2)cc1 30.1%
O=C1NC[C@@H](c2ccccc2)OC(=O)[C@@H](Cc2ccc(F)cc2)CC/C=C/C[C@H]1CC(=O)N(CCO)Cc1ccccc1 57.9%
NC(=NCCc1ccc(Cl)cc1)NS(=O)(=O)c1ccccc1 49.9%
O=C(NNS(=O)(=O)c1ccc(Cl)cc1)c1cc(-c2ccccc2)nc2ccccc12 54.4%
COc1ccccc1NC(=S)NCCc1ccc(Cl)cc1 25.7%
O=C(CC1CC2CCC1C2)Nc1nc(-c2ccccn2)cs1 (stereo not drawn) 45.4%

inhibition, inactive:
CN(C(=O)CSc1nc(-c2ccc(C(C)(C)C)cc2)c(C#N)c(=O)[nH]1)C1CCCCC1 20.1%
Cc1ccc(C)c(NC(=S)NCCSc2ccc(Cl)cc2)c1 23.1%
CC(C)C1Nc2ccc(S(N)(=O)=O)cc2C2C=CCC21 (stereo not drawn) 23%
CC1=CC(=NNS(=O)(=O)c2ccc([N+](=O)[O-])cc2)CC(C)(C)C1 23.5%
Cc1cc(-c2ccccc2)c2ccc(NC(=O)C(C)(C)C)nc2n1 23.8%
Cc1ccc(NC(=O)O/N=C/c2ccc(Br)cc2)cc1 15.5%
O=C(O)CCc1ccc(S(=O)(=O)Nc2cc(C(F)(F)F)ccc2N2CCCC2)cc1 13.5%
Cc1ccc(O)c(N=Cc2cc(Cc3ccccc3)cc([N+](=O)[O-])c2O)c1 20.2%
Cc1ccc(SCC(=O)NC(C)c2ccccc2)cc1 (stereo not drawn) 21%
O=C1NC(c2cccs2)C(C(=O)c2ccccc2)C(O)(C(F)(F)F)N1 (stereo not drawn) 11.5%
O=C(COC(=O)C1(c2ccc(F)cc2)CCCC1)N1CCN(C(=O)c2ccco2)CC1 20.3%
COc1ccccc1CNC(=O)COC(=O)c1ccc(C(=O)c2ccccc2)cc1 3.07%
C[C@H](CO)N1C[C@H](C)[C@@H](CN(C)C(=O)Nc2ccccc2)Oc2c(NC(=O)Nc3ccc(C(F)(F)F)cc3)cccc2C1=O 23.4%
CSCCC(NS(=O)(=O)c1ccc(Cl)cc1)C(=O)OCc1cccc(Cl)c1 (stereo not drawn) 23.1%
CC(=O)Nc1ccc(NC(=O)C(C)OC(=O)C2(c3ccc(F)cc3)CCCC2)cc1 (stereo not drawn) 23.3%
CCC(=O)Nn1cnc2c(c1=O)C1(CCCCC1)Cc1ccccc1-2 19.9%
O=C(O/N=C1/CCCc2occc21)c1ccc(Cl)cc1Cl 19.3%
CC(OC(=O)C1=COCCO1)C(=O)Nc1ncc(Cl)cc1Cl (stereo not drawn) 3.49%
Cc1ccc(S(=O)(=O)N2[C@@H](c3cccc(C)c3)C(C(=O)O)=C[C@H]2C(C)(C)C)cc1 18.7%
COc1oc(C(=O)NC2CCCCC2)c(-c2ccc(Cl)cc2)c1S(=O)(=O)c1ccccc1 11.3%
COC(=O)c1cc(NS(=O)(=O)c2ccc(N3CCCCCC3)c([N+](=O)[O-])c2)cc(C(=O)OC)c1 23.8%
Cc1csc(SCC(=O)NCCc2ccc(Cl)cc2)n1 22.8%
COC(=O)c1sc(-c2ccc(Cl)cc2)cc1NC(=O)COCC(=O)O 11.5%
CCCCCCCCCCCCCC(=O)O 22.4%
CC12CC3CC(C)(C1)CC(C(=O)N1CCN(C(=O)c4ccco4)CC1)(C3)C2 16.1%
COc1cccc(/C=N/Nc2ccc(S(=O)(=O)Nc3ccccc3C(=O)O)cc2[N+](=O)[O-])c1O 20.4%
O=C(CCNS(=O)(=O)c1ccccc1)NCCCSc1ccccc1 22.4%
